D3 ag: qHTS of D3 Dopamine Receptor Agonist: qHTS; max activation, %; D(3) dopamine receptor (Homo sapiens), P35462; D3R DiscoveRx beta-arrestin cells, luminescence, 90 min; hit rate 0.58% among 410,000; in the data active = max activation above about 30%
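Agonist mode: compounds and dopamine controls were applied to plated cells for 90 min at 37 degrees C after an overnight attachment at 1500 cells/well. Luminescent read-out followed 30 - 60 minutes at room temperature with DiscoveRx detection reagent.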
D1 ag: Allosteric Agonists of the Human D1 Dopamine Receptor: qHTS | HEK293 T-REx D1 cells, calcium flux, agonist mode | D(1A) dopamine receptor (Homo sapiens), P21728 | activation, % at 2 µM | AID 504660, 2011 | hit rate 1% among 360,000; in the data active = activation above about 30%
Target sequence (P21728 whole entry, looked up): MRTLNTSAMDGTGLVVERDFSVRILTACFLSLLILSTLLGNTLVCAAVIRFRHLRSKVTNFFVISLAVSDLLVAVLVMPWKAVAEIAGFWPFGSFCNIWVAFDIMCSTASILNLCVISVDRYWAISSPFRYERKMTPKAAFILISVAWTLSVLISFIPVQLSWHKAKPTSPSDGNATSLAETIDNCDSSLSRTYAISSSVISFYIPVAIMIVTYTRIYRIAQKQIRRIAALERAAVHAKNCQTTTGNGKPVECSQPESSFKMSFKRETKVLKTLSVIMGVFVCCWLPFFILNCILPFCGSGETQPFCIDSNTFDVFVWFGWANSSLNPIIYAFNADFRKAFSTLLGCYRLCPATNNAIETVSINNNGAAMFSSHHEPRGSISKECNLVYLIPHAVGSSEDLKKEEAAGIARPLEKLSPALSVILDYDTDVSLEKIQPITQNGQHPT
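Tetracycline-induced HEK293 TREx D1 cells, force-coupled to calcium signalling, were dye-loaded with a no-wash calcium kit. Compound was pin-added after a 10 s baseline. Fluorescence was read kinetically at 1 cycle/s for 180 s, with calcium rises flagged as agonism.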
D1 potentiator: Potentiators of Human D1 Dopamine Receptor: qHTS. D(1A) dopamine receptor (Homo sapiens), P21728. HEK293 TREx D1 cells, calcium flux, dopamine EC20 potentiation. potentiation, % at 10 µM. hit rate 0.036% among 360,000; in the data active = potentiation above about 30%
D1 antag: Antagonist of Human D 1 Dopamine Receptor: qHTS; D(1A) dopamine receptor (Homo sapiens), P21728; HEK293 TREx D1 cells, calcium flux, dopamine EC80; active compounds read low; activity change, negative = inhibition, % at 10 µM; hit rate 3.2% among 360,000; in the data active = activity change below about -30%
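Inducible Hek293 Trex D1 cells (tetracycline, overnight, 30 C). Calcium dye 30–90 min RT. Antagonist mode: EC80 dopamine added after 180 s compound read.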
DRD3 antagonist: qHTS of D3 Dopamine Receptor Antagonist: qHTS; D(3) dopamine receptor (Homo sapiens), P35462; D3R cells, DiscoveRx beta-arrestin luminescence, antagonist mode; active compounds read low; max response, negative = inhibition, %; hit rate 2.5% among 360,000; AID 652054, 2013; in the data active = max response below about -50%; inconclusive = no clear call, values can overlap the other calls
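Cells expressing the human receptor were seeded at 1500 cells/well, incubated overnight at 37 degrees C in 5% CO2, then exposed to library compounds with dopamine controls for 90 minutes at 37 degrees C before luminescent detection.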
Each line names hits and unclear results; the compound was inactive in the other large screens; ! = not active in a repeat. The list is not random: actives were taken first. Their share in the collection is about 6%.

C/C(=N/NC(=O)c1nnn(-c2nonc2N)c1-c1ccccc1)c1ccncc1	none
Cc1onc(-c2ccccc2)c1C(=O)N1CCN(C(=O)c2ccco2)CC1	DRD3 antagonist -125
COc1ccc(C2=NN(C(=O)CSc3nnc(C)c(=O)n3N)C(c3ccco3)C2)cc1 (stereo not given)	D1 antag -80
O=[N+]([O-])c1ccc(N2CCN(CCO)CC2)cc1Sc1ccccn1	none
Cc1cccc(-n2c(N)c(-c3nc4ccccc4n3C)c3nc4ccccc4nc32)c1	D1 ag 59.6
C[C@H](NC(=O)c1nc[nH]c1C(=O)N1CCN(C(=O)OC(C)(C)C)CC1)C(=O)OC(C)(C)C	none
CC1CCc2cc(F)ccc2N1C(=O)CSc1nnc2c(n1)[nH]c1ccc(F)cc12 (stereo not given)	D1 antag -37
Cc1ccc(NC(=O)c2ccc(CN3CCc4ccccc4C3)cc2)cc1	D1 antag -33, DRD3 antagonist -85
COc1cc(C(=O)OC(COCCC(C)C)CN2CCOCC2)cc(OC)c1OC (stereo not given)	none (no result: D1 ag, D1 potentiator, D1 antag, DRD3 antagonist)
CCc1nn2c(-c3ccco3)ccnc2c1-c1ccc(F)cc1	none (no result: DRD3 antagonist)
COC(=O)c1ccc(-n2ccnc2)cc1	none
CC(C)[C@H](NC(=O)N1CCn2c1nc1ccccc12)C(=O)NC1CCCCC1	none
Cn1c(SCC(=O)NC(=O)NCc2ccco2)nnc1-c1ccccc1	DRD3 antagonist inconclusive
O=C(CNS(=O)(=O)c1ccc(Br)s1)N1CCN(c2ccc(F)cc2)CC1	D1 antag -51!
COc1ccc(C(=O)Nc2ccc3c(c2)OCO3)cc1S(=O)(=O)N1CCOCC1	none (no result: D1 ag, D1 potentiator, D1 antag)
CCOc1ccc(-c2oc3ccccc3c(=O)c2O)cc1OCC	none (no result: DRD3 antagonist)
CN1/C(=C\C(=S)NC(=O)c2cccc(Br)c2)C(C)(C)c2ccccc21	D1 antag -69
COc1ccc(C(=O)C=Cc2ccc3c(c2)OCO3)cc1OC	none (no result: D1 ag, D1 potentiator, D1 antag)
CCCCn1nnnc1C(c1cc2ccccc2o1)N(C)Cc1ccc(Cl)cc1 (stereo not given)	none (no result: D1 ag, D1 potentiator, D1 antag)
CCOc1ccccc1NC(=O)CN1C(=O)C2(SCC(=O)N2c2cccc(F)c2)c2ccccc21 (stereo not given)	none (no result: DRD3 antagonist)
O=C(COC(=O)C1CCN(c2ccc(C(F)(F)F)cn2)CC1)Nc1ccc(Cl)cn1	D1 antag -59
Cc1ccc(CCCOC(=O)CN2CCCCC2)cc1	none
NC(=O)C1CCN(c2nc(-c3ccc(Br)cc3)cs2)CC1	D1 antag -46!
CC1(C)CC(=O)C2=C(C1)Nc1ccccc1N=C2	D1 ag 38.7 (no result: D3 ag, DRD3 antagonist)
Cc1ccc(N(C)C(=O)c2cc(S(=O)(=O)N3CCc4ccccc43)cn2C)cc1	none
Cc1cc(C)cc(NC(=O)C2CCN(c3cc(C)nc4c(-c5ccc(Cl)cc5)c(C)nn34)CC2)c1	none (no result: DRD3 antagonist)
CCC(C)(C)n1nnnc1C(C(C)C)N(Cc1cccnc1)Cc1ccco1 (stereo not given)	D1 antag -44
Cc1cccc(NC(=O)c2ccccc2O)c1C	D1 antag -31.8
O=C(Nc1nccs1)c1ccc(CSc2ccccc2)o1	D1 antag -40
CC(C)c1ccc2oc(-c3cccc(NC(=O)c4ccc5c(c4)OCCO5)c3)nc2c1	none (no result: DRD3 antagonist)
OC(COc1ccc(CNCc2cccnc2)cc1)CN1CCc2ccccc2C1 (stereo not given)	DRD3 antagonist -103.3
CN(C)c1ccc(S(=O)(=O)N2CCCCC2)cc1NC(=O)CN1C(=O)NC(C)(c2ccccc2)C1=O (stereo not given)	none
O=C(NCCc1ccc(Cl)cc1Cl)c1cncc(Br)c1	D1 antag -38
CC(C)(C)/C(Cn1cncn1)=N\OC(=O)Nc1ccc(Cl)cc1	D1 antag -54.7
O=C(CCCN1CCC(NC(=O)c2ccccc2)CC1)c1ccc(Cl)cc1	DRD3 antagonist inconclusive
CC(C)N(CCNC(=O)c1ccc(CS(=O)(=O)c2c(Cl)cccc2Cl)o1)Cc1ccccc1	DRD3 antagonist -69.8
CCOCCCNC(=S)NNC(=O)CCn1nc(C)c(Br)c1C	DRD3 antagonist -97 (no result: D1 antag)
Cc1cc(C)nc(/N=C2\NC(=O)CC(C(=O)O)N2c2ccc(Cl)cc2)n1 (stereo not given)	D1 antag -61.8
O=c1ccn([C@@H]2O[C@H](CNS(=O)(=O)c3csc(-c4ccno4)c3)[C@@H](O)[C@H]2O)c(=O)[nH]1	D3 ag 44.3 (no result: D1 ag, D1 potentiator, D1 antag)
COc1ccc(CC(=O)Nc2c(C(=O)N3CCN(c4ccccc4)CC3)oc3ccccc23)cc1OC	D1 antag -31!
Cn1c(CN2CCCC2)nc2cc(NC(=O)COc3ccc(Cl)cc3)ccc21	DRD3 antagonist -69.0
CCN1CCc2c(sc3c2c(NCc2ccco2)nc2nnnn23)C1	DRD3 antagonist -65
COc1ccc(C)cc1NS(=O)(=O)c1cccc2nonc12	DRD3 antagonist -52
CN(C)c1ccc(CNC(=O)C2CCN(Cc3cc4ccccc4n3Cc3ccccc3)CC2)cc1	none (no result: DRD3 antagonist)
CCc1ccc(NC(=O)Cn2c(=O)n(-c3ccc(OC)cc3)c(=O)c3ccc(C(=O)NCc4ccc(C)cc4)cc32)cc1	none (no result: DRD3 antagonist)
CCOC(=O)[C@]12CCC=C1N(Cc1ccco1)C(=O)[C@H](CC(=O)NCc1cccs1)C2	none (no result: D1 ag, D1 potentiator, D1 antag)
CC1CCN(S(=O)(=O)c2ccc(C(=O)N3CCCC3C(=O)O)cc2)CC1 (stereo not given)	none
CN(C)c1ccc(C(=O)Nc2nnc(C3=COCCO3)o2)cc1	none
COC(=O)CN1C(=O)[C@H]2[C@@H](c3ccc(C)o3)N3C(=O)CN(Cc4ccccn4)C(=O)[C@@]3(Cc3ccccc3)[C@H]2C1=O	D3 ag 39.1
Cc1cc(N2CCOCC2)nc2ccc(NC(=O)CCC(=O)N3CCN(c4ccccc4F)CC3)cc12	D1 antag -43
CC1(NC(=O)NCc2ccccc2)CCS(=O)(=O)C1 (stereo not given)	none
Cc1ccc(S(=O)(=O)N2CCC(C(=O)OCC(=O)N(C)C3CCS(=O)(=O)C3)CC2)cc1C (stereo not given)	none
COc1ccc(NC(=O)Cn2c(=O)n(-c3ccc(C)cc3)c(=O)c3c2cnn3C)cc1	none (no result: DRD3 antagonist)
CC1CCCC(NC(=S)NC(=O)c2ccco2)C1C (stereo not given)	none (no result: D1 ag, D1 potentiator, D1 antag)
Cc1cccc(CSc2nnc(-c3cccs3)n2Cc2ccco2)c1	D1 antag -36.3
CCN(CC)C(=O)[C@H]1CC(CC(=O)NCCC2=CCCCC2)C(=O)N2CCc3c([nH]c4ccc(OC)cc34)[C@]12C (stereo not given in full)	D3 ag 41.0 (no result: D1 ag, D1 potentiator, D1 antag)
NC(=O)SCC(=O)Nc1ccc(Cl)cc1	DRD3 antagonist -53
COCCn1c(SCc2cc(=O)n3cc(C)ccc3n2)nc2ccccc2c1=O	none (no result: D3 ag, DRD3 antagonist)
Cc1ccc(NC(=O)COC(=O)C2CCC2)cc1S(=O)(=O)N1CCCCC1	D1 antag -32
Cc1cccc(N2CCN(c3nc4ccccc4c(=O)n3-c3ccc(Cl)cc3)CC2)c1C	none (no result: DRD3 antagonist)
CC1(C)CC(C(=O)Nc2ccccc2)C(=O)O1 (stereo not given)	none (no result: D1 ag, D1 potentiator, D1 antag)
CNc1cccc(-c2cccc(O)c2)n1	DRD3 antagonist -53.0 (no result: D1 ag, D1 potentiator, D1 antag)
